# Measured values as given in the supplement of paper PMC10037445.
# Over roughly 2,900 compounds, “NF-kB SEAP reporter activity, fold change vs agonist alone” has its median near 0.99; the highest 2% begin near 2.6. The sample holds the highest values, similar compounds and a random draw of the others, so the mix is not that of the screen.
# What was measured:
# RAW-Dual [1] = experiment: NF-kB SEAP reporter activity, fold change vs agonist alone; cytotoxicity flag (confluency mask): cytotoxic (confluency <70% of control); higher = enhanced NF-kB activity
# Outline: (§1)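 Supernatant from RAW-Dual macrophages was read after 20 hours for IRF by QuantiLuc luminescence and for NF-κB by QuantiBlue absorbance at 620 nm. The cells (50,000 cells/well in DMEM, 384-well plates, 37 °C, 5% CO2) had received 50 nL of library stock by pin tool and, 1 h later, a PRR agonist. Reporter activity is expressed relative to agonist-alone wells as fold change, and wells were flagged cytotoxic if IncuCyte confluency was under 70% of agonist controls in both mask sets.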
# RAW-Dual [2] = experiment: NF-kB SEAP reporter activity, fold change vs agonist alone; higher = enhanced NF-kB activity
# Outline: as §1
# RAW-Dual [3] = experiment: NF-kB SEAP reporter activity, fold change vs agonist alone; cytotoxicity flag (confluency mask): not cytotoxic; higher = enhanced NF-kB activity
# Outline: as §1
# [4] = agonist: ODN 1826 (TLR9) 0.5 ug/mL
# [5] = agonist: Pam2CSK4 (TLR2/6) 0.1 ug/mL
# [6] = agonist: Pam3CSK4 (TLR2/1) 0.1 ug/mL
# [7] = library stock concentration (final ~1000-fold dilution): 10 mM, cytotoxicity flag (confluency mask): cytotoxic (confluency <70% of control), agonist: Imiquimod (TLR7) […]
# [8] = library stock concentration (final ~1000-fold dilution): 10 mM, cytotoxicity flag (confluency mask): cytotoxic (confluency <70% of control), agonist: MPLA (TLR4) […]
# [9] = library stock concentration (final ~1000-fold dilution): 10 mM, cytotoxicity flag (confluency mask): not cytotoxic, agonist: Imiquimod (TLR7) […]
# [10] = library stock concentration (final ~1000-fold dilution): 10 mM, cytotoxicity flag (confluency mask): not cytotoxic, agonist: MPLA (TLR4) […]
smiles,measurement,setting,value
CN(C)C(CCOc1cccc2ccccc12)c1ccccc1.Cl (configuration not stated) (library stock concentration (final ~1000-fold dilution): 10 mM),NF-kB SEAP reporter activity,RAW-Dual [1]; agonist: LPS (TLR4) 0.1 ug/mL,1.05
same,NF-kB SEAP reporter activity,RAW-Dual [1]; [4],0.655
same,NF-kB SEAP reporter activity,RAW-Dual [1]; [5],0.546
same,NF-kB SEAP reporter activity,RAW-Dual [1]; [6],0.65
CN(C)C(CCOc1cccc2ccccc12)c1ccccc1.Cl (configuration not stated),NF-kB SEAP reporter activity,RAW-Dual [2]; [7],1.61
same,NF-kB SEAP reporter activity,RAW-Dual [2]; [8],0.958
CCCSc1nc(NC2CC2c2ccc(F)c(F)c2)c2nnn(C3CC(OCCO)C(O)C3O)c2n1 (configuration not stated),NF-kB SEAP reporter activity,RAW-Dual [2]; [7],1.05
same,NF-kB SEAP reporter activity,RAW-Dual [2]; [8],0.94
CCCSc1nc(NC2CC2c2ccc(F)c(F)c2)c2nnn(C3CC(OCCO)C(O)C3O)c2n1 (configuration not stated) (library stock concentration (final ~1000-fold dilution): 10 mM),NF-kB SEAP reporter activity,RAW-Dual [1]; agonist: LPS (TLR4) 0.1 ug/mL,1.04
same,NF-kB SEAP reporter activity,RAW-Dual [1]; [4],0.615
same,NF-kB SEAP reporter activity,RAW-Dual [1]; [5],0.51
same,NF-kB SEAP reporter activity,RAW-Dual [1]; [6],0.332
Cl.Cl.O=C(O)c1ccc(CN2CCC(CNC3CC3c3ccccc3)CC2)cc1 (configuration not stated) (library stock concentration (final ~1000-fold dilution): 10 mM),NF-kB SEAP reporter activity,RAW-Dual [3]; agonist: LPS (TLR4) 0.1 ug/mL,1.01
same,NF-kB SEAP reporter activity,RAW-Dual [3]; [4],1.22
same,NF-kB SEAP reporter activity,RAW-Dual [3]; [5],0.875
same,NF-kB SEAP reporter activity,RAW-Dual [3]; [6],0.786
Cl.Cl.O=C(O)c1ccc(CN2CCC(CNC3CC3c3ccccc3)CC2)cc1 (configuration not stated),NF-kB SEAP reporter activity,RAW-Dual [2]; [9],1.01
same,NF-kB SEAP reporter activity,RAW-Dual [2]; [10],1.05
COc1cnc(NS(=O)(=O)c2ccc(N)cc2)nc1 (library stock concentration (final ~1000-fold dilution): 10 mM),NF-kB SEAP reporter activity,RAW-Dual [3]; agonist: LPS (TLR4) 0.1 ug/mL,1.22
same,NF-kB SEAP reporter activity,RAW-Dual [3]; [4],0.999
same,NF-kB SEAP reporter activity,RAW-Dual [3]; [5],1.13
same,NF-kB SEAP reporter activity,RAW-Dual [3]; [6],1.19
COc1ccc(S(=O)(=O)Nc2cccnc2Nc2ccc(O)cc2)cc1,NF-kB SEAP reporter activity,RAW-Dual [2]; [9],2.48
same,NF-kB SEAP reporter activity,RAW-Dual [2]; [10],1.92
COc1cc(Nc2nc3ccccc3nc2NS(=O)(=O)c2ccc(NC(=O)c3ccc(C)c(OC)c3)cc2)cc(OC)c1 (library stock concentration (final ~1000-fold dilution): 10 mM),NF-kB SEAP reporter activity,RAW-Dual [3]; agonist: LPS (TLR4) 0.1 ug/mL,2.08
same,NF-kB SEAP reporter activity,RAW-Dual [3]; [4],1.04
same,NF-kB SEAP reporter activity,RAW-Dual [3]; [5],0.51
same,NF-kB SEAP reporter activity,RAW-Dual [3]; [6],0.561
COc1ccc(S(=O)(=O)Nc2cccnc2Nc2ccc(O)cc2)cc1 (library stock concentration (final ~1000-fold dilution): 10 mM),NF-kB SEAP reporter activity,RAW-Dual [3]; agonist: LPS (TLR4) 0.1 ug/mL,4.93
same,NF-kB SEAP reporter activity,RAW-Dual [3]; [4],3.17
same,NF-kB SEAP reporter activity,RAW-Dual [3]; [5],1.86
same,NF-kB SEAP reporter activity,RAW-Dual [3]; [6],2.22
COc1cc(Nc2nc3ccccc3nc2NS(=O)(=O)c2ccc(NC(=O)c3ccc(C)c(OC)c3)cc2)cc(OC)c1,NF-kB SEAP reporter activity,RAW-Dual [2]; [9],0.914
same,NF-kB SEAP reporter activity,RAW-Dual [2]; [10],0.963
COc1cnc(NS(=O)(=O)c2ccc(N)cc2)nc1,NF-kB SEAP reporter activity,RAW-Dual [2]; [9],0.927
same,NF-kB SEAP reporter activity,RAW-Dual [2]; [10],1.02
CCC(C)n1cc(C)c2c(C(=O)NCc3c(C)cc(C)[nH]c3=O)cc(-c3ccc(N4CCNCC4)nc3)cc21 (configuration not stated) (library stock concentration (final ~1000-fold dilution): 2 mM),NF-kB SEAP reporter activity,RAW-Dual [3]; agonist: LPS (TLR4) 0.1 ug/mL,1.17
same,NF-kB SEAP reporter activity,RAW-Dual [3]; [4],0.973
same,NF-kB SEAP reporter activity,RAW-Dual [3]; [5],0.979
same,NF-kB SEAP reporter activity,RAW-Dual [3]; [6],1.07
CCC(C)n1cc(C)c2c(C(=O)NCc3c(C)cc(C)[nH]c3=O)cc(-c3ccc(N4CCNCC4)nc3)cc21 (configuration not stated),NF-kB SEAP reporter activity,"RAW-Dual [2]; library stock concentration (final ~1000-fold dilution): 2 mM, cytotoxicity flag (confluency mask): not cytotoxic, agonist: Imiquimod (TLR7) […]",0.954
same,NF-kB SEAP reporter activity,"RAW-Dual [2]; library stock concentration (final ~1000-fold dilution): 2 mM, cytotoxicity flag (confluency mask): not cytotoxic, agonist: MPLA (TLR4) […]",0.941
COc1ccc(-c2cc(=O)c3c(O)c(OC)c(O)c(OC)c3o2)cc1,NF-kB SEAP reporter activity,RAW-Dual [2]; [9],0.931
same,NF-kB SEAP reporter activity,RAW-Dual [2]; [10],1.09
COc1ccc(-c2cc(=O)c3c(O)c(OC)c(O)c(OC)c3o2)cc1 (library stock concentration (final ~1000-fold dilution): 10 mM),NF-kB SEAP reporter activity,RAW-Dual [3]; agonist: LPS (TLR4) 0.1 ug/mL,1.27
same,NF-kB SEAP reporter activity,RAW-Dual [3]; [4],0.993
same,NF-kB SEAP reporter activity,RAW-Dual [3]; [5],1.14
same,NF-kB SEAP reporter activity,RAW-Dual [3]; [6],1.05
CC1(C(=O)O)CCC2(C)CCC3(C)C(=CC(=O)C4C5(C)CCC(OC6OC(C(=O)O)C(O)C(O)C6OC6OC(C(=O)O)C(O)C(O)C6O)C(C)(C)C5CCC43C)C2C1.N.N (configuration not stated),NF-kB SEAP reporter activity,RAW-Dual [2]; [9],0.926
same,NF-kB SEAP reporter activity,RAW-Dual [2]; [10],1.03
CC1(C(=O)O)CCC2(C)CCC3(C)C(=CC(=O)C4C5(C)CCC(OC6OC(C(=O)O)C(O)C(O)C6OC6OC(C(=O)O)C(O)C(O)C6O)C(C)(C)C5CCC43C)C2C1.N.N (configuration not stated) (library stock concentration (final ~1000-fold dilution): 10 mM),NF-kB SEAP reporter activity,RAW-Dual [3]; agonist: LPS (TLR4) 0.1 ug/mL,0.96
same,NF-kB SEAP reporter activity,RAW-Dual [3]; [4],0.88
same,NF-kB SEAP reporter activity,RAW-Dual [3]; [5],0.866
same,NF-kB SEAP reporter activity,RAW-Dual [3]; [6],1.15
CC(C)n1nc(-c2ccc3oc(N)nc3c2)c2c(N)ncnc21 (library stock concentration (final ~1000-fold dilution): 10 mM),NF-kB SEAP reporter activity,RAW-Dual [3]; agonist: LPS (TLR4) 0.1 ug/mL,2.03
same,NF-kB SEAP reporter activity,RAW-Dual [3]; [4],1.69
same,NF-kB SEAP reporter activity,RAW-Dual [3]; [5],0.647
same,NF-kB SEAP reporter activity,RAW-Dual [3]; [6],0.973
CC(C)n1nc(-c2ccc(NC(=O)Nc3cc(C(F)(F)F)ccc3F)cc2)c2c(N)ncnc21,NF-kB SEAP reporter activity,RAW-Dual [2]; [9],0.149
same,NF-kB SEAP reporter activity,RAW-Dual [2]; [10],0.261
CC(C)n1nc(-c2ccc(NC(=O)Nc3cc(C(F)(F)F)ccc3F)cc2)c2c(N)ncnc21 (library stock concentration (final ~1000-fold dilution): 10 mM),NF-kB SEAP reporter activity,RAW-Dual [3]; agonist: LPS (TLR4) 0.1 ug/mL,0.398
same,NF-kB SEAP reporter activity,RAW-Dual [3]; [4],0.196
same,NF-kB SEAP reporter activity,RAW-Dual [3]; [5],0.0706
same,NF-kB SEAP reporter activity,RAW-Dual [3]; [6],0.216
CC(C)n1nc(-c2cc3cc(O)ccc3[nH]2)c2c(N)ncnc21 (library stock concentration (final ~1000-fold dilution): 10 mM),NF-kB SEAP reporter activity,RAW-Dual [3]; agonist: LPS (TLR4) 0.1 ug/mL,3.13
same,NF-kB SEAP reporter activity,RAW-Dual [3]; [4],0.998
same,NF-kB SEAP reporter activity,RAW-Dual [3]; [5],1.01
same,NF-kB SEAP reporter activity,RAW-Dual [3]; [6],0.904
CC(C)n1nc(-c2cc3cc(O)ccc3[nH]2)c2c(N)ncnc21,NF-kB SEAP reporter activity,RAW-Dual [2]; [9],0.933
same,NF-kB SEAP reporter activity,RAW-Dual [2]; [10],0.941
CC(C)n1nc(-c2ccc3oc(N)nc3c2)c2c(N)ncnc21,NF-kB SEAP reporter activity,RAW-Dual [2]; [9],1.76
same,NF-kB SEAP reporter activity,RAW-Dual [2]; [10],2.1
